Structures are written as SMILES. Among all 400,000 compounds or so, about 13,000 (3.2%) were called active. Inconclusive results (about 18%) are left out. The call rests on the fitted dose curve; in most records, active means well fitted cell-killing curve with a large enough effect; inconclusive means small, poorly fitted or top-dose-only effect, or effect the other way; inactive means flat fitted curve, though single readings scatter. Only a selection was taken, and actives are over-represented in it overall.
On the % scale 0 is the no-effect control and ±100 the full control effect; potency means the concentration at half of the fitted maximal effect.

The nature of the assay: qHTS assay for MDR1-selective chemotherapeutics: Primary screen using the drug-selected MDR subline cells KB-V1. Further: nearly all actives have a fitted effect of over 60% in size. The note with it: KB-V1 MDR cells viability, CellTiter-Glo, 72 h; series mostly up to 46.1 µM; activity change, negative = cytotoxicity: at the top concentration. The text has this: A prime difficulty in effectively treating cancer is the development of cellular resistance to multiple structurally unrelated anticancer drugs, a phenomenon known as multidrug resistance (MDR). […] Numerous strategies to overcome P-gp-mediated MDR have been explored, including the design of drugs that evade recognition and efflux, and development of inhibitors to block efflux and restore drug accumulation. […] An alternative approach is to exploit resistance by identifying drugs that target MDR cells over the non-resistant parental cells from which they were selected. […] The development of MDR1-selective agents represents a new strategy for resolving multidrug resistance, as it remains a long-standing clinical challenge for cancer chemotherapy.
Our goal is to identify compounds that selectively kill P-gp-expressing MDR cells. We will identify MDR1-selective compounds by comparing toxicity of compounds in the screening library against parental, drug-naive (KB-3-1) adenocarcinoma cells as well as their drug-selected MDR sub-line (KB-V1). The differential toxicity of compounds against these two cell lines will be used to identify MDR1-selective compounds, whose cytotoxicity is potentiated, rather than diminished, by P-gp expression. This assay will be utilized to conduct a quantitative high-throughput screen (qHTS) in collaboration with the NIH Chemical Genomics Center to identify selective agents, and probe hits arising from the screen will be validated using secondary assays and characterized through a well-established follow-up research program. This screen was run against the entire NCGC library collection of about 400,000 compounds.
NIH Molecular Libraries Probe Production Network [MLPCN]
NIH Chemical Genomics Center [NCGC]
PI: Michael Gottesman, National Cancer Institute, NIH
Briefly, 5 microL of media containing either KB-V1 cells (columns 1-2, 4-48) are dispensed into Greiner white, treated solid-bottom 1536-well assay plates (media-only control is added to column 3). Compounds are then transferred via Kalypsys pin tool equipped with 1536-pin array (10 nL slotted pins, V&P Scientific, San Diego, CA). Following addition of compound, the plates are incubated at 37 degrees C for 72 hours. CellTiter-Glo (2.5 µL/well) is then added, and the plates are read in a ViewLux reader (Perkin-Elmer, clear luminescence filter, 1 second exposure, 1x binning) following a 10 minute incubation. All cells are dispensed in DMEM phenol-red free media containing 10% FBS.
Library plates were screened starting from the lowest and proceeding to the highest concentration. Vehicle-only plates, with DMSO being pin-transferred to columns 5-48, will be inserted uniformly at the beginning and the end of each library in order to monitor and record any shifts in the background, which can be affected by reagent dispensers or loss in enzyme activity over time. Screening data will be corrected, normalized, and concentration-effect relationships will be derived by using publicly-available NCGC, NCATS curve fitting algorithms (http://ncgc.nih.gov/pub/openhts).
On the technique in general: qHTS replaces the single test concentration by a dilution series.
As to `CCc1ccc([C@@H]2CC(=O)[C@@H]3CN(S(=O)(=O)c4ccc(C)cc4)[C@H](c4ccc(Cl)cc4)C[C@@H]3N2S(=O)(=O)c2ccc(C)cc2)cc1`, the “activity change, negative = cytotoxicity” value was 14.3% (inactive).

On to `CCOC(=O)c1cc2cc(OC)ccc2n1C1CCN(C)CC1`, for which the “activity change, negative = cytotoxicity” value is 17.4% (inactive).

In the case of `COc1ccc(C)c(Cn2c(-c3nonc3N)nc3ccccc32)c1`, the Potency is 2.31 µM (active).

Regarding `COc1ccc(C(=O)OC(C)C(=O)NC2CCCC2)cc1S(=O)(=O)N1CCOCC1` (stereo not drawn), the “activity change, negative = cytotoxicity” value is 4.6% (inactive).

On to `COC(=O)c1c(NC(=O)c2ccc(Cl)c(Cl)c2)sc2c1CCCC2`, for which the “activity change, negative = cytotoxicity” value was 17.4% (inactive).

Turning to `c1ccc(CCN2CN=C(Nc3nc4ccccc4o3)NC2)cc1`, the Potency is 13 µM (active).

Regarding `CC(NC(=O)c1ccccc1SCC(=O)N1CCCC1)c1ccccc1` (stereo not drawn), the “activity change, negative = cytotoxicity” value is -20.8% (inactive).

For `CCOC(=O)c1c(NC(=O)c2cc(-c3ccc(Cl)cc3)on2)sc2c1CCCC2`, the “activity change, negative = cytotoxicity” value was 6.22% (inactive).

`CN(CC(=O)Nc1ccc(F)cc1)CC(=O)Nc1ccc(Cl)c(S(=O)(=O)N2CCOCC2)c1`: the “activity change, negative = cytotoxicity” value was 16.4% (inactive).

With `COc1ccc(-n2nnnc2SCC(=O)c2ccc(OC)c(OC)c2)cc1`, the Potency was 18.4 µM (active).

As to `CN(C)c1ccnc2sc(C(=O)c3ccccc3)c(N)c12`, the “activity change, negative = cytotoxicity” value was 12.2% (inactive).

Consider `COc1ccc(CCC(=O)Nc2ccc(Cl)c(S(=O)(=O)N3CCOCC3)c2)cc1OC`, for which the Potency is 16.4 µM (active).

With `COc1ccc(CN2C(=O)C(CC(=O)NCCCCc3ccccc3)CC(C(=O)N3CCOCC3)=C2C)cc1` (stereo not drawn), the “activity change, negative = cytotoxicity” value is 17.3% (inactive).

Regarding `Cc1ccc(-c2ccc(CN3C(C(C)C)C(=O)N(Cc4cn(CCC5OCCCO5)nn4)CCS3(=O)=O)cc2)cc1` (stereo not drawn), the “activity change, negative = cytotoxicity” value is -14.7% (inactive).

Regarding `COc1cc(OC)c(/C=C/c2ccnc3ccccc23)c(OC)c1`, the “activity change, negative = cytotoxicity” value is -2.16% (inactive).

Consider `CC1CC(=O)Nc2ccccc2N1C(=O)COc1ccc2cc(Br)ccc2c1` (stereo not drawn), for which the Potency was 16.4 µM (active).

`C[C@H]1COc2cc(N3CCSCC3)ccc2S(=O)(=O)N1`: the “activity change, negative = cytotoxicity” value was 3.82% (inactive).

Consider `COc1ccc(CCNC(=O)CSc2nc3[nH]ncc3c(=O)n2-c2cccc(C(F)(F)F)c2)cc1OC`, for which the “activity change, negative = cytotoxicity” value was 0.314% (inactive).

As for `CN1CCN(S(=O)(=O)c2ccc(NC(=O)c3ccco3)cc2)CC1`, the “activity change, negative = cytotoxicity” value is 12.3% (inactive).

Turning to `CS(=O)(=O)N(CC(=O)NCc1ccco1)c1ccc2c(c1)OCO2`, the “activity change, negative = cytotoxicity” value was -9.81% (inactive).

Consider `CCN(CC)C(=O)CSc1nnc(-c2cccc(OC)c2)o1`, for which the Potency was 11.6 µM (active).

Regarding `CCC(C)CN1C(=O)CN(S(C)(=O)=O)CC1(C)C(=O)Nc1ccc2c(c1)OCCO2` (stereo not drawn), the “activity change, negative = cytotoxicity” value was -11.8% (inactive).

As for `N#CCc1c[nH]c2ccc([N+](=O)[O-])cc12`, the “activity change, negative = cytotoxicity” value is 16.4% (inactive).

For `CN(C)S(=O)(=O)c1cccc(NC(=O)Cc2ccsc2)c1`, the “activity change, negative = cytotoxicity” value was 5.23% (inactive).

Regarding `O=C(CSc1nc2ccccc2c(=O)n1CCCO)NC1CC1`, the “activity change, negative = cytotoxicity” value was 5.65% (inactive).

As for `Cc1cc(Cl)ccc1-c1nc(NCCN(C)C)nc2ccsc12`, the “activity change, negative = cytotoxicity” value was 1.27% (inactive).

In the case of `COc1ccc(C(C(=O)NC2CCCCC2)N(C(=O)CCl)c2ccccc2Cl)cc1` (stereo not drawn), the “activity change, negative = cytotoxicity” value was 0% (inactive).

For `COC(=O)c1c(NC(=O)C2CC(C)=C(C)CC2C(=O)O)sc2c1CCCCC2` (stereo not drawn), the “activity change, negative = cytotoxicity” value was 7% (inactive).

On to `Cc1ccc(-c2nc3ccc(Cl)cn3c2Cc2ccccc2)cc1`, for which the “activity change, negative = cytotoxicity” value was 4.25% (inactive).

`COc1ccc2cc(CNc3ccc(OC)c(OC)c3)c(=O)n(CC(=O)Nc3ccccc3F)c2c1`: the “activity change, negative = cytotoxicity” value is -29.6% (inactive).

As to `Cc1cccc(C(=O)N2CCc3cc(CNC(=O)Cc4ccc(F)cc4)ccc32)c1`, the “activity change, negative = cytotoxicity” value was 3.15% (inactive).

As for `Cc1ccc2nc(CN3CCN(S(=O)(=O)c4ccc(C)c(C)c4)CC3)oc2c1`, the “activity change, negative = cytotoxicity” value was 15% (inactive).

In the case of `OC[C@@H]1CN(Cc2ccc(-c3ccccc3)cc2)C[C@H](n2cnc3c(NC4CCCC4)ncnc32)O1`, the “activity change, negative = cytotoxicity” value was -23.1% (inactive).

Take `Cc1cc(C(=O)NNC(=S)NC(C)c2ccccc2)cs1` (stereo not drawn): the Potency was 14.6 µM (active).

For `CCOc1ccc(S(=O)(=O)c2cn(Cc3ccc(OC)cc3)c3ccc(F)cc3c2=O)cc1`, the “activity change, negative = cytotoxicity” value was 7.8% (inactive).

In the case of `CC(=O)Nc1ccc(SCC(=O)Nc2ccccc2Oc2ccccc2)cc1`, the Potency was 4.61 µM (active).

With `Cc1[nH]n(-c2ccccc2)c(=O)c1/C=N/NC(=O)c1ccoc1C`, the “activity change, negative = cytotoxicity” value was -24.5% (inactive).

Turning to `CNC(=S)N1N=C(c2ccccc2)CC1c1ccc(Br)cc1` (stereo not drawn), the Potency was 11.6 µM (active).

With `CC(=O)c1cccc(-c2cnc3c(NC=O)cc(-c4ccccc4Oc4ccccc4)cn23)c1`, the “activity change, negative = cytotoxicity” value was -17.7% (inactive).

As for `CCOC(=O)c1c(-c2ccc(-c3ccccc3)cc2)csc1NC(=O)CCC(=O)O`, the “activity change, negative = cytotoxicity” value is 23% (inactive).

Turning to `CCc1noc(C)c1C(=O)OCC(=O)c1ccc(NC(=O)CC(C)C)cc1`, the “activity change, negative = cytotoxicity” value is -24.6% (inactive).

Consider `Cc1c(C(=O)N(C)C)sc2c1c(=O)n(-c1ccc(F)cc1)c(=O)n2CC(=O)N(C)c1ccccc1`, for which the “activity change, negative = cytotoxicity” value was 7.18% (inactive).

For `CC(C)n1ncc2c(C(=O)N3CCN(Cc4cccs4)CC3)cc(C3CC3)nc21`, the “activity change, negative = cytotoxicity” value was -27.5% (inactive).

Consider `Cc1ccc(C(=O)c2coc3ccc(O)c(CN(C)C)c23)cc1`, for which the “activity change, negative = cytotoxicity” value is 6.06% (inactive).

As to `O=C(CN1CCN(c2nc(-c3ccccc3)cs2)CC1)NCc1ccc2c(c1)OCO2`, the “activity change, negative = cytotoxicity” value is -8.12% (inactive).

For the compound `CSc1ncccc1C(=O)N1CCCC(CCC(=O)NCc2ccccc2F)C1` (stereo not drawn), the “activity change, negative = cytotoxicity” value is -19.4% (inactive).

`CC(=O)Nc1ccc(NC(=O)CSc2nnnn2-c2ccccc2F)cc1`: the “activity change, negative = cytotoxicity” value was -14.2% (inactive).

For the compound `COCCNc1nc(N)c([N+](=O)[O-])c(N2CCCCCC2)n1`, the “activity change, negative = cytotoxicity” value was -0.779% (inactive).

For the origin of these results see PubChem BioAssay AID1347076 (National Center for Advancing Translational Sciences (NCATS), 2019).
